Laboratory results taken from PubChem BioAssay AID1619 (SRMLSC, 2009).
Among all 220,000 compounds or so, about 830 (0.38%) were called active.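 Rule for the calls: active = compound inhibiting the enzyme by more than half at any dose during confirmatory dose-response retesting; inconclusive = strong single-dose inhibitors picked by rank but not retested; inactive = the rest.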 These entries were drawn from the full list. Potency and affinity values are given separately. Residues, ends and D or L forms follow the SMILES beside them. *: point of attachment. Boc = CC(C)(C)OC(=O)*

target: Leucine aminopeptidase (Plasmodium falciparum (isolate 3D7)) (UniProt Q8IL11); assay: P. falciparum M17LAP inhibitors, primary screen, biochemical, fluorogenic H-Leu-NHMec substrate, 1536-well (AID 1619); settings: recombinant M17LAP, H-Leu-NHMec fluorogenic kinetic assay; at 30 µM; hits give high values;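 note: plate controls were full reaction with DMSO carrier for no effect and no enzyme background for full effect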
Sequence (Q8IL11 whole entry, looked up): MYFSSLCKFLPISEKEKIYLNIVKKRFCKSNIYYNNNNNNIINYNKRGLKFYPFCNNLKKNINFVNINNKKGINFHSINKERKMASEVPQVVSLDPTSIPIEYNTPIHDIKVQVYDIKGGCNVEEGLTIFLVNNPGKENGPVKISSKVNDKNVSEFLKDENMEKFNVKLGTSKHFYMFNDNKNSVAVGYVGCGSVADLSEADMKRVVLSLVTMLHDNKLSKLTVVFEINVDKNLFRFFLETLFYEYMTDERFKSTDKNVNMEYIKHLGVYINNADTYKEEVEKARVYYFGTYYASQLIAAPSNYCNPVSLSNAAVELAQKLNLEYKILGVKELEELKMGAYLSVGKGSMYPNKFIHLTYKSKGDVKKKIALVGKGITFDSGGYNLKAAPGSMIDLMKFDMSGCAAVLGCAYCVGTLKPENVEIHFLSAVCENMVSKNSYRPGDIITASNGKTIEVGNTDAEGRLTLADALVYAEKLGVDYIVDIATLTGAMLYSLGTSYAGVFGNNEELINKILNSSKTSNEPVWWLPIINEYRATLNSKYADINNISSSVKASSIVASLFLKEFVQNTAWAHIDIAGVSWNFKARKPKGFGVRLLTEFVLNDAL

inhibition, inactive:
CCc1c(C)sc2nc3c(C(=O)N4CCOCC4)cc(C(=O)c4ccccc4O)cn3c(=O)c12 5.44%
Cc1noc(C)c1C1(O)CCCCCCCCCCC1 0.02%
CSc1nc2ccccc2s1 13.1%
CCC1CSC(Nc2ccc(C(=O)/C=C/c3ccc(Br)cc3)cc2)=N1 (stereo unspecified) 15.6%
CSc1ncc(Cl)c(C(=O)Nc2nnc(SC)s2)n1 13.3%
CCSc1ncc(Cl)c(C(=O)Nc2ccccc2)n1 -6.07%
C=CCSc1nnc(NC(=O)c2ccc(Cl)nc2)s1 9.37%
CSc1ncc(Cl)c(C(=O)Nc2nnc(SC/C=C/c3ccccc3)s2)n1 29.5%
O=C(CCn1cnc2ccccc21)N/N=C/c1ccccc1O -4.46%
CCOC(=O)CSc1nc(C(C)(C)C)nc2ccccc12 -0.8%
Cc1cc(C)c2c(=O)n(CC(=O)Nc3cccc(F)c3)sc2n1 -3.07%
CC1(C(=O)Nc2nnc(C(C)(C)C)s2)Cc2ccccc2C(=O)O1 (stereo unspecified) 48.3%
CC1(C(=O)Nc2nnc(SCc3ccccc3)s2)Cc2ccccc2C(=O)O1 (stereo unspecified) 45.4%
Cc1ccc(-c2noc(CNCCCN(C)C)n2)cc1 2.07%
Cn1c(=O)c2c(SCC(=O)N3CCOCC3)nc(C3CCCCC3)nc2n(C)c1=O -15.2%
O=C(Cc1csc(NC(=O)c2ccccc2)n1)NO 28.3%
O=C(Cc1ccc(-c2ccccc2)cc1)NCc1ccccc1 -2.44%
CS(=O)(=O)N(CC(=O)N1CCOCC1)Cc1ccc(Cl)cc1 -4.28%
CCC(=O)c1ccc(-c2ccccc2)cc1 -6.48%
CN(C)CC(=O)c1ccc(-c2ccccc2)cc1 68.2%
CC(C)(C)OC(=O)N1CCCC1C(=O)NC(Cc1ccccc1)C(=O)O (stereo not drawn) (Boc-Pro-Phe-OH; configuration not given here) 9.76%
CC(C)C(NC(=O)OC(C)(C)C)C(=O)N1CCCC1C(=O)NC(Cc1ccccc1)C(N)=O (stereo not drawn) (Boc-Val-Pro-Phe-NH2; configuration not given here) 17.4%
Cc1nn(-c2ccc(F)cc2)c(Cl)c1/C=C/C(=O)OCC(=O)Nc1ccc(F)cc1F 0.75%
O=C(c1ccccc1)c1ncc(C(F)(F)F)cc1Cl -12.8%
O=C(O)CCCCCn1c(SCC(=O)N2CCCC2)nc2ccsc2c1=O 14.5%
CCCCn1c(SCC(=O)c2ccc(O)c(O)c2)nc2ccsc2c1=O 19.5%
CNc1nc(Oc2ccc(C(=O)OC)cc2)nc(SC)n1 -13.4%
Cn1cc(Cl)c(-c2n[nH]c(=S)n2-c2ccccc2)n1 8.04%
CCOC(=O)c1c(NC(=O)CSc2nc3ccccc3c(=O)n2-c2ccccc2)sc(C(C)=O)c1C -1.44%
O=C(c1cnn(C(=O)COc2ccccc2F)c1)c1cc(F)ccc1O 1.06%
Cc1ccc(O)c(C(=O)c2cnn(C(=O)Cc3csc(C)n3)c2)c1 -1.8%
O=C(Cn1cnc2ccccc2c1=O)c1ccc(Cl)cc1 1.39%
COc1ccc(N(C(=O)C(C)C)S(=O)(=O)c2ccc(Cl)cc2)cc1 -1.25%
CCOc1ccc(Nc2nc(Cc3nnc(SCC(N)=O)o3)cs2)cc1 27.7%
CCn1c(CNc2nc(-c3ccccc3)cs2)nnc1SCC(=O)NCc1ccco1 -5.1%
CCn1c(COc2ccc(C)cc2)nnc1SCC(=O)NCc1ccco1 6.34%
CCOc1ccc(Nc2nc(Cc3nnc(SCC(=O)c4ccc(C)cc4)o3)cs2)cc1 27.5%
CC(=O)/C(=N\Nc1cccc(Cl)c1)Sc1nnc(-c2ccccc2)n1-c1ccccc1 -10.1%
CCC(Oc1ccccc1)C(=O)NC1C(=O)N2C1SC(C)(C)C2C(=O)O (stereo unspecified) 19.9%
Cn1c(=O)c2c(nc(N3CCCCC3)n2CCNC2=NCCC2)n(C)c1=O 11.7%
O=C(Nc1ccccc1)Nc1scc2c1c(=O)oc1ccccc12 -3.24%
COc1ccc(C(=O)N2CCc3cc(OC)c(OC)cc3C2c2cccc([N+](=O)[O-])c2)cc1OC (stereo unspecified) -0.93%
Cc1ccc(C2C(C#N)=C3N=C(N)c4ccccc4N3C3=C2C(=O)CCC3)cc1 (stereo unspecified) -9.17%
Cn1c(-c2cccc3ccccc23)n[nH]c1=S -3.33%
c1ccc2c(-c3nn[nH]n3)cccc2c1 -2.27%
O=C(Oc1ccc(Br)cc1C(=S)N1CCCC1)c1ccccc1F -3.73%
CN=C1SC(CC(=O)Nc2ccc(N3CCOCC3)cc2)C(=O)N1C (stereo unspecified) -4.74%
CSCCC(NC(=O)c1ccc(C)o1)C(=O)O (stereo unspecified) -6.5%
CSCCC(NC(=O)c1cc(C)oc1C)C(=O)O (stereo unspecified) 5.74%
COC(=O)c1cccc(NC(=O)c2onc3c2CCCC3)c1 10.6%
Cc1cc(C(F)(F)F)nn1CC(=O)NNC(=S)Nc1ccc(Cl)cc1 19.4%
Cc1cc(C(=O)N/N=C/C=C/c2cccc([N+](=O)[O-])c2)n[nH]1 26.9%
CC(C)=N/N=C(/c1ccc([N+](=O)[O-])cc1)C12CN3CN(CN(C3)C1)C2 5.26%
CCOC(=O)c1c(NS(C)(=O)=O)sc2c1CCC(C)C2 (stereo unspecified) 8.14%
CCOC(=O)c1c(NC(=S)Nc2ccccc2)sc2c1CCCCC2 3.6%
CCOC(=O)c1c(N2C(=O)C3C4C=CC(C4)C3C2=O)sc2c1CCC(C)C2 (stereo unspecified) 2.96%
CCOC(=O)c1c(NC(=O)C2C3C=CC(C3)C2C(=O)O)sc2c1CCCC2 (stereo unspecified) 42%
CCOC(=O)c1c(NC(=O)C2C3CCC(O3)C2C(=O)O)sc2c1CCC(CC)C2 (stereo unspecified) 7.12%
CCOC(=O)c1c(N)sc2c1CCC(CC)C2 (stereo unspecified) -12.2%
CCOC(=O)c1c(NC(=O)c2ccc(N3C(=O)C4C5C=CC(C5)C4C3=O)cc2)sc2c1CCCC2 (stereo unspecified) -6.59%
CCOC(=O)c1c(NC(=O)C2C3C=CC(C3)C2C(=O)O)sc2c1CC(C)(C)OC2 (stereo unspecified) 31.8%
Cc1ccc(-n2c(SCC(=O)Nc3cc(C)on3)nc3c([nH]c4ccccc43)c2=O)cc1 4.1%
Cc1cc(C)n(CC(=O)c2cccc([N+](=O)[O-])c2)n1 7.13%
CNC(=O)c1nc(C)c(C2(C)CC(c3cccc([N+](=O)[O-])c3)=NO2)s1 (stereo unspecified) 11.9%
Cn1c(=O)n(C/C=C/c2ccccc2)c(=O)c2c1nc1n2CCCN1c1ccc(F)cc1 -5.1%
O=C(C1=C[C@@H](c2ccc(Br)cc2)C[C@@H](OCCCCO)O1)N1CCN(Cc2ccccc2)CC1 -0.63%
Cc1nn(C)cc1S(=O)(=O)N1CCN(Cc2ccc(F)cc2Cl)CC1 3.03%
CN1CCC(=NNC(=O)CN(c2cccc(Br)c2)S(C)(=O)=O)CC1 12.4%
CCOc1ccc(C(=O)NCc2ccccc2)cc1Br 5.79%
CCOCCOC(=O)C1=C(C)N(C)C(=O)NC1c1cc(Cl)c(O)c(OC)c1 (stereo unspecified) 2.91%
NS(=O)(=O)c1ccc(NCC2COc3ccccc3O2)c([N+](=O)[O-])c1 (stereo unspecified) 0.14%
C=CCn1c(SCC(=O)O)nnc1-c1cccs1 0.97%
CCn1c(SCC(=O)c2ccc(NS(=O)(=O)c3ccccc3)cc2)nnc1-c1cccs1 37%
CCC(=O)Nc1ccc(C(=O)CSc2nnc(-c3ccccc3F)n2C2CC2)cc1 4.72%
Cc1ccccc1OCc1nc2ccccc2c(=O)n1N -9.96%
COc1ccc(OC)c(S(=O)(=O)Nc2ccc(O)c(Sc3ncn[nH]3)c2)c1 38.9%
CCOc1ccc(S(=O)(=O)Nc2ccc(O)c(Sc3ncn[nH]3)c2)cc1 71.4%
Nc1c([N+](=O)[O-])cnnc1-c1ccccc1 -9.73%
Cc1n[nH]c(C)c1CNCc1c(C(=O)N2CCCCCCC2)nc2ccc(Cl)cn12 -4.57%
COc1ccc(NC(=O)CSc2nnc(NC(C)=O)s2)c([N+](=O)[O-])c1 11.8%
CCOc1ccc(/C=C2\SC(=S)N(NS(=O)(=O)c3ccccc3)C2=O)cc1OC 43.7%
CCOc1ccc(/C=C2\SC(=S)N(C(C(=O)O)c3ccccc3)C2=O)cc1OC (stereo unspecified) 30.6%
CCOc1ccc(/C=C2\SC(=S)N(NS(=O)(=O)c3ccc(C)cc3)C2=O)cc1OC 21.5%
COc1cc(/C=C2\SC(=S)N(NS(=O)(=O)c3ccccc3)C2=O)cc(OC)c1OC 27.3%
CCOc1ccc(/C=C2/SC(=S)N(C(C(=O)O)c3ccccc3)C2=O)cc1OCC (stereo unspecified) 21.4%
COc1cc(/C=C2\SC(=S)N(NS(=O)(=O)c3ccc(C)cc3)C2=O)cc(OC)c1OC 19.5%
COc1cc(=O)n(C)c2c(O)cccc12 4.51%
Cc1nnc(NC(=O)CSc2nnc(Cc3ccccc3)n2Cc2ccccc2)s1 14.2%
CCN(Cc1ccccc1)S(=O)(=O)c1ccc2c(c1)NC(=O)CC(=O)N2 0.95%
CCCCC1=CC2=CC(=O)C(C)(OC(=O)CC)C(=O)C2=CN1CCc1c[nH]c2ccccc12 (stereo unspecified) -3.57%
CCCn1c(=O)c(C(=O)N/N=C/c2ccc(F)cc2)c(O)c2ccccc21 -4.04%
